Among all 310,000 compounds or so, about 14,000 (4.5%) showed an effect of 50% or more. The effect is printed as a negative number. Only a selection was taken, and strong results are over-represented in it overall.
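Note: peak tail current of the secondary pulse compared with the same well before compound.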

In this assay the target is human ether-à-go-go-related gene (hERG) potassium channel (human, UniProt Q12809). Description: primary screen, population patch clamp on CHO cells stably expressing hERG; higher = less effect of the substance.
human ether-à-go-go-related gene (hERG) potassium channel, sequence (Q12809 whole entry, looked up): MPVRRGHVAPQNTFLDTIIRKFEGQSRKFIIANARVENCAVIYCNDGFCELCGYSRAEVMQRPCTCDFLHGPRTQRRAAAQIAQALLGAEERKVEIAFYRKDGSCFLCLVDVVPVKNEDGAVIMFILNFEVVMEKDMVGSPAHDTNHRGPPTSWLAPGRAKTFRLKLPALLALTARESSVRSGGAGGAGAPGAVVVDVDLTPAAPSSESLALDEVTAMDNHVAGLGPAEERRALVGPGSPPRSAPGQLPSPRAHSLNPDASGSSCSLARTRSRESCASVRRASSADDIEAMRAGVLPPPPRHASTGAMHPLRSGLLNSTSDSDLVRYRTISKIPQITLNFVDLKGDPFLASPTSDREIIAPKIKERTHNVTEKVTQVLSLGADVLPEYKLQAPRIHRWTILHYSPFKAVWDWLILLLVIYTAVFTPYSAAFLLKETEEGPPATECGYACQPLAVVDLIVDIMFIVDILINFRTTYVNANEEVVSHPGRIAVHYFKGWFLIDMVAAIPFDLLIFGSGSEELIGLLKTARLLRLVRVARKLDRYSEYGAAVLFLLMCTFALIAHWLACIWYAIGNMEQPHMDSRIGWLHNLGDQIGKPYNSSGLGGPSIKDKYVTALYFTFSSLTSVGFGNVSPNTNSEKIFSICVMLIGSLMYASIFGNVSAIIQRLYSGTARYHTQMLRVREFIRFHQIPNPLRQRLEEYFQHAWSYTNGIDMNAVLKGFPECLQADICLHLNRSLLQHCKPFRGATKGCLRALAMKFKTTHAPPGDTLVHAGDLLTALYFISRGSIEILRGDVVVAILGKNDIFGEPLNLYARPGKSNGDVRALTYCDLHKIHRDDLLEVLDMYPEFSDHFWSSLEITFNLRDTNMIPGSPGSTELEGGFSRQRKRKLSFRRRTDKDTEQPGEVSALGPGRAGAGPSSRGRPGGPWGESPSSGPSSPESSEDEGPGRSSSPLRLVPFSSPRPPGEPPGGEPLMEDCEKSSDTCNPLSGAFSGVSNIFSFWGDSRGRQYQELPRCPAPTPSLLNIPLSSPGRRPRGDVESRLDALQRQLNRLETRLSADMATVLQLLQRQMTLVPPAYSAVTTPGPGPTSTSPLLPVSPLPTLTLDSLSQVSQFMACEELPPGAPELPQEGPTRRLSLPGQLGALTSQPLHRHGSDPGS
`CC(=O)C1=C(O)C(=O)N(c2ccc(Br)cn2)C1c1ccccc1F` (centres unmarked): the “hERG current change (%, negative = inhibition) at 10uM” value is reported as 10.6%.
As for `C=CCSc1nccc(-c2nn(-c3ccc(C)cc3)ccc2=O)n1`, the “hERG current change (%, negative = inhibition) at 10uM” value is given as -8.82%.
As to `Cc1ccc(Cl)c(OC(=O)c2nn(C(C)C)c(=O)c3ccccc23)c1`, the “hERG current change (%, negative = inhibition) at 10uM” value was -2.19%.
In the case of `COCc1nnc(NC(=O)CCCOc2ccccc2OC)s1` it was 9.6%; in that of `O=C(c1cc2nc(-c3ccccc3)cc(C(F)(F)F)n2n1)N1CCN2CCCC2C1` (centres unmarked), -30.3%; in that of `C=CCn1c(SCc2ccc(C(=O)Nc3ccccc3)cc2)nnc1-c1ccccc1`, -5.06%.
With `NS(=O)(=O)c1ccc(CCNC(=O)/C=C/c2ccc([N+](=O)[O-])cc2)cc1`, the “hERG current change (%, negative = inhibition) at 10uM” value is -69.8%.
`COc1ccc(N2CCN(C(=O)CC34CC5CC(CC(C5)C3)C4)CC2)c([N+](=O)[O-])c1`: the “hERG current change (%, negative = inhibition) at 10uM” value is listed as 0.229%.
As for `O=C(OCn1nnc2ccccc2c1=O)c1cc(-c2ccccc2Cl)nc2ccccc12`, the “hERG current change (%, negative = inhibition) at 10uM” value is 12.8%.
With `CC1(C(=O)NCCCN2CCOCC2)Oc2cccnc2NC1=O` (centres unmarked), the “hERG current change (%, negative = inhibition) at 10uM” value is listed as 13.2%.
In the case of `O=C(Nc1nc2ccccc2[nH]1)c1cccc(S(=O)(=O)N2CCOCC2)c1`, the “hERG current change (%, negative = inhibition) at 10uM” value was -8.91%.
For `Cc1ccc2[nH]c3c(=O)n(Cc4ccncc4)cnc3c2c1`, the “hERG current change (%, negative = inhibition) at 10uM” value was determined as 4.77%.
In the case of `COc1cc(/C=N/NC(=S)NCCN2CCOCC2)cc(OC)c1O`, the “hERG current change (%, negative = inhibition) at 10uM” value was 12.7%.
Take `C=C(C)c1cccc(C(C)(C)NC(=O)NCc2ccncc2)c1`: the “hERG current change (%, negative = inhibition) at 10uM” value amounted to -9.41%.
With `COc1ccc(/C=C/C(=O)NCC(=O)N/N=C/c2cccs2)cc1`, the “hERG current change (%, negative = inhibition) at 10uM” value stood at 0.0661%.
In the case of `O=C(NCCc1c[nH]c2ccccc12)C(F)(F)F` it was 3.79%; in that of `N#C/C(=C\c1ccc(C#N)cc1)C(=O)N1CCCC1`, 7.75%.
To `O=[N+]([O-])c1cccn2cc(-c3ccc(Br)cc3)nc12` belongs -2.94%.
Turning to `COc1cc(NC(=O)Nc2cccc([N+](=O)[O-])c2)cc(OC)c1`, the “hERG current change (%, negative = inhibition) at 10uM” value was 1.42%.
As for `O=C(CNC(=O)c1ccc(F)cc1)NCc1ccccn1`, the “hERG current change (%, negative = inhibition) at 10uM” value is reported as -1.73%.
In the case of `COc1cc(/C=N/NC(=O)COc2ccc(-n3cnnn3)cc2)ccc1OCC(N)=O` it was 17.3%.
For the compound `Cl.OCCNCc1cc(Br)ccc1OCc1ccccc1`, the “hERG current change (%, negative = inhibition) at 10uM” value is -55.7%.
To `CCN(CCn1cccn1)Cc1ccccc1OCC(O)CN1CCc2ccccc2C1` (centres unmarked) belongs -51.5%.
As for `OCC1CCCN(C(=S)NCCc2ccccc2)C1` (centres unmarked), the “hERG current change (%, negative = inhibition) at 10uM” value was 0.885%.
To `O=C(CCSc1ccc(Cl)cc1)N1CCN(c2ncccn2)CC1` belongs -60.6%; to `COc1ccc(/C=C/CN2CCC(CO)(Cc3ccccc3Cl)CC2)cc1`, -79.6%.
Regarding `COC(=O)CSc1[nH]c2ccccc2c1[N+](=O)[O-]`, the “hERG current change (%, negative = inhibition) at 10uM” value is listed as 7.33%.
Turning to `Cc1cc(C(=O)OCC(=O)Nc2ccc(F)cc2)c(C)n1C1CC1`, the “hERG current change (%, negative = inhibition) at 10uM” value is listed as 5.51%.
For `CC(OC(=O)c1cc2sccc2n1C)C(=O)NCC1CCCO1` (centres unmarked), the “hERG current change (%, negative = inhibition) at 10uM” value is 0.798%.
Regarding `Cc1nn(C(C)C)c(C)c1CN1CCN(Cc2ccsc2)C(CCO)C1` (centres unmarked), the “hERG current change (%, negative = inhibition) at 10uM” value was determined as 0.518%.
In the case of `Cc1c(N=Cc2c(O)n(CCc3ccccc3)c(=O)[nH]c2=O)c(=O)n(-c2ccccc2)n1C`, the “hERG current change (%, negative = inhibition) at 10uM” value was -39.3%.
As to `N#Cc1ccc(CN2CCN(C(=O)c3ccc(S(=O)(=O)NCc4ccco4)cc3)CC2)cc1`, the “hERG current change (%, negative = inhibition) at 10uM” value is listed as -59.8%.
`CC(C)N(N=Nc1ccc([N+](=O)[O-])cc1)C(C)C`: the “hERG current change (%, negative = inhibition) at 10uM” value is 8.18%.
To `CC1CC(C)CN(C(=O)CCc2ccccc2)C1` (centres unmarked) belongs -2.16%; to `O=C(Nc1ccccc1Cl)N1CCN(c2ccc3nncn3n2)CC1`, -23.2%.
Turning to `O=C(NC1CCN(Cc2ccccc2)CC1)C1CCCN(S(=O)(=O)c2cccc3nonc23)C1` (centres unmarked), the “hERG current change (%, negative = inhibition) at 10uM” value is reported as -55.9%.
In the case of `CCCCCN(C(=O)COC(=O)COc1c(C)cc(C)cc1C)c1c(N)n(CCCC)c(=O)[nH]c1=O` it was -14.4%.
As to `Cc1cc2c(cc1C)-c1nnnn1C(C)(C)C2`, the “hERG current change (%, negative = inhibition) at 10uM” value was 15.2%.
In the case of `CC(=O)C1=C(O)C(=O)N(Cc2cccnc2)C1c1ccc(C(C)C)cc1` (centres unmarked), the “hERG current change (%, negative = inhibition) at 10uM” value is 17.1%.
Regarding `O=C(CN1C(=O)c2ccccc2C1=O)Nc1ccc(S(=O)(=O)N2CCOCC2)cc1`, the “hERG current change (%, negative = inhibition) at 10uM” value is -16.9%.
To `C=CCOC(=O)c1cn(CC)c2nc(C)ccc2c1=O` belongs -5.77%; to `CCc1ccc(NC(=O)CSc2nc(=O)n(CCCN(C)C)c3c2CCC3)cc1`, -42.3%; to `Cc1cc(C(=O)NC2CCCc3c2cnn3-c2ccc(C)c(C)c2)no1` (centres unmarked), -42.9%.
Consider `COc1ccc(CNCC(O)(c2ccc(F)cc2)c2ccc(F)cc2)cc1`, for which the “hERG current change (%, negative = inhibition) at 10uM” value is given as -67.3%.

For the origin of these results see paper PMC4336329 (PLoS ONE, 2015).
